# Numbering of substitutions follows the chain as printed.
# Key:
# Experiment in all cases: yeast three-hybrid, YBZ-1, SC-Leu-His + 0.5 mM 3-AT, 4 days
# Conditions in all cases: tags: N-Gal4 AD-HA kept; label: inside an RPR1-promoter hybrid RNA with tandem MS2 sites; ssRNA
# PUM1 PUF domain R7-LWG = PUM1 PUF domain R7-LWG (Homo sapiens, UniProt Q14671 828-1176, S1079L;N1080W;E1083G)
# How it was run: (§1)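 Matching RNA elements and Pumilio-1 PUF domain libraries, randomized at the three base-contacting residues of every repeat, were co-expressed from a centromeric plasmid in strain YBZ-1 (LexA–MS2 coat fusion, HIS3 reporter). The repeat regions were PCR-amplified and Illumina-sequenced from cells grown four days on SC-Leu (input) or SC-Leu-His + 0.5 mM 3-AT (selection). The interaction score is the log change in variant frequency from input to selection. It is computed in log2, with a pseudocount of 1 for absent variants.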
# PUM1 PUF domain R7-KWR = PUM1 PUF domain R7-KWR (Homo sapiens, UniProt Q14671 828-1176, S1079K;N1080W;E1083R)
# How it was run: as §1
# PUM1 PUF domain R4-TPC = PUM1 PUF domain R4-TPC (Homo sapiens, UniProt Q14671 828-1176, N971T;H972P;Q975C)
# How it was run: as §1
# PUM1 PUF domain R4-PHA = PUM1 PUF domain R4-PHA (Homo sapiens, UniProt Q14671 828-1176, N971P;Q975A)
# How it was run: as §1
# PUM1 PUF domain R7-GIR = PUM1 PUF domain R7-GIR (Homo sapiens, UniProt Q14671 828-1176, S1079G;N1080I;E1083R)
# How it was run: as §1
# PUM1 PUF domain R5-QCH = PUM1 PUF domain R5-QCH (Homo sapiens, UniProt Q14671 828-1176, C1007Q;R1008C;Q1011H)
# How it was run: as §1
# PUM1 PUF domain R3-TRG = PUM1 PUF domain R3-TRG (Homo sapiens, UniProt Q14671 828-1176, C935T;Q939G)
# How it was run: as §1
# PUM1 PUF domain R6-VYQ = target: T1, PUM1 PUF domain R6-VYQ (Homo sapiens, UniProt Q14671 828-1176, N1043V)
# T1 sequence: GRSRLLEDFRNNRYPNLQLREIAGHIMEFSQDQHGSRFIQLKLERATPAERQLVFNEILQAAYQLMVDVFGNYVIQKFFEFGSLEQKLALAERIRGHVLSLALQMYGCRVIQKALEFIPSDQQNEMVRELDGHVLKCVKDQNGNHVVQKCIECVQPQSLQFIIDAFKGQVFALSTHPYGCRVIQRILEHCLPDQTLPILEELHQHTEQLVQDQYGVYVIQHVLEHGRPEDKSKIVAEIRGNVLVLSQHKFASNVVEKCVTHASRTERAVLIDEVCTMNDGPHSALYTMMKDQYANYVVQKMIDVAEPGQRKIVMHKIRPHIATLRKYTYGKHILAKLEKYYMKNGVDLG
# How it was run: as §1
# PUM1 PUF domain R5-RFM = PUM1 PUF domain R5-RFM (Homo sapiens, UniProt Q14671 828-1176, C1007R;R1008F;Q1011M)
# How it was run: as §1
# PUM1 PUF domain R4-DHG = PUM1 PUF domain R4-DHG (Homo sapiens, UniProt Q14671 828-1176, N971D;Q975G)
# How it was run: as §1
# PUM1 PUF domain R6-VWL = target: T2, PUM1 PUF domain R6-VWL (Homo sapiens, UniProt Q14671 828-1176, N1043V;Y1044W;Q1047L)
# T2 sequence: T1 sequence with Y217W, Q220L
# How it was run: as §1
# PUM1 PUF domain R6-LWL = target: T3, PUM1 PUF domain R6-LWL (Homo sapiens, UniProt Q14671 828-1176, N1043L;Y1044W;Q1047L)
# T3 sequence: T1 sequence with V216L, Y217W, Q220L
# How it was run: as §1
# PUM1 PUF domain R5-PRI = PUM1 PUF domain R5-PRI (Homo sapiens, UniProt Q14671 828-1176, C1007P;Q1011I)
# How it was run: as §1
# PUM1 PUF domain R4-AMC = PUM1 PUF domain R4-AMC (Homo sapiens, UniProt Q14671 828-1176, N971A;H972M;Q975C)
# How it was run: as §1
# PUM1 PUF domain R2-RRG = PUM1 PUF domain R2-RRG (Homo sapiens, UniProt Q14671 828-1176, N899R;Y900R;Q903G)
# How it was run: as §1
# PUM1 PUF domain R5-KCV = PUM1 PUF domain R5-KCV (Homo sapiens, UniProt Q14671 828-1176, C1007K;R1008C;Q1011V)
# How it was run: as §1
# PUM1 PUF domain R5-FRG = PUM1 PUF domain R5-FRG (Homo sapiens, UniProt Q14671 828-1176, C1007F;Q1011G)
# How it was run: as §1
# PUM1 PUF domain R5-KRW = PUM1 PUF domain R5-KRW (Homo sapiens, UniProt Q14671 828-1176, C1007K;Q1011W)
# How it was run: as §1
# PUM1 PUF domain R3-GYH = PUM1 PUF domain R3-GYH (Homo sapiens, UniProt Q14671 828-1176, C935G;R936Y;Q939H)
# How it was run: as §1
# PUM1 PUF domain R8-RHY = PUM1 PUF domain R8-RHY (Homo sapiens, UniProt Q14671 828-1176, N1122R;Y1123H;Q1126Y)
# How it was run: as §1
sequence,measurement,setting,value
GGCUAGAACUAGUGGAUCCCCCGGCGCCCGGCGGCUCGAGCCCGGGUAAGUCUAAAUAGUCUGCAUGCCGCCGGGCGCCAUGCCUGCAGGUCGACUCUAGAAAACAUG,binding signal,PUM1 PUF domain R7-LWG,2.65 log2 enrichment (interaction score)
same,binding signal,PUM1 PUF domain R7-KWR,5.09 log2 enrichment (interaction score)
GGCUAGAACUAGUGGAUCCCCCGGCGCCCGGCGGCUCGAGCCCGGGUAAGUGUAUAUAGUCUGCAUGCCGCCGGGCGCCAUGCCUGCAGGUCGACUCUAGAAAACAUG,binding signal,PUM1 PUF domain R4-TPC,5.59 log2 enrichment (interaction score)
same,binding signal,PUM1 PUF domain R4-PHA,6.34 log2 enrichment (interaction score)
GGCUAGAACUAGUGGAUCCCCCGGCGCCCGGCGGCUCGAGCCCGGGUAAGUUUAAAUAGUCUGCAUGCCGCCGGGCGCCAUGCCUGCAGGUCGACUCUAGAAAACAUG,binding signal,PUM1 PUF domain R7-LWG,5.68 log2 enrichment (interaction score)
same,binding signal,PUM1 PUF domain R7-GIR,3.02 log2 enrichment (interaction score)
GGCUAGAACUAGUGGAUCCCCCGGCGCCCGGCGGCUCGAGCCCGGGUAAGUGUGAAUAGUCUGCAUGCCGCCGGGCGCCAUGCCUGCAGGUCGACUCUAGAAAACAUG,binding signal,PUM1 PUF domain R5-QCH,3.31 log2 enrichment (interaction score)
GGCUAGAACUAGUGGAUCCCCCGGCGCCCGGCGGCUCGAGCCCGGGUAAGUGUAAAUAGUCUGCAUGCCGCCGGGCGCCAUGCCUGCAGGUCGACUCUAGAAAACAUG,binding signal,PUM1 PUF domain R3-TRG,3.15 log2 enrichment (interaction score)
same,binding signal,PUM1 PUF domain R6-VYQ,4.06 log2 enrichment (interaction score)
same,binding signal,PUM1 PUF domain R4-TPC,4.17 log2 enrichment (interaction score)
same,binding signal,PUM1 PUF domain R5-RFM,1.2 log2 enrichment (interaction score)
same,binding signal,PUM1 PUF domain R4-DHG,3.07 log2 enrichment (interaction score)
same,binding signal,PUM1 PUF domain R6-VWL,4.01 log2 enrichment (interaction score)
same,binding signal,PUM1 PUF domain R6-LWL,3.89 log2 enrichment (interaction score)
same,binding signal,PUM1 PUF domain R4-PHA,6.46 log2 enrichment (interaction score)
same,binding signal,PUM1 PUF domain R5-PRI,4.45 log2 enrichment (interaction score)
same,binding signal,PUM1 PUF domain R4-AMC,3.21 log2 enrichment (interaction score)
GGCUAGAACUAGUGGAUCCCCCGGCGCCCGGCGGCUCGAGCCCGGGUAAGUAUAAAUAGUCUGCAUGCCGCCGGGCGCCAUGCCUGCAGGUCGACUCUAGAAAACAUG,binding signal,PUM1 PUF domain R7-KWR,2.7 log2 enrichment (interaction score)
GGCUAGAACUAGUGGAUCCCCCGGCGCCCGGCGGCUCGAGCCCGGGUAAGUGUAAAGAGUCUGCAUGCCGCCGGGCGCCAUGCCUGCAGGUCGACUCUAGAAAACAUG,binding signal,PUM1 PUF domain R2-RRG,2.19 log2 enrichment (interaction score)
GGCUAGAACUAGUGGAUCCCCCGGCGCCCGGCGGCUCGAGCCCGGGUAAGUGUACAUAGUCUGCAUGCCGCCGGGCGCCAUGCCUGCAGGUCGACUCUAGAAAACAUG,binding signal,PUM1 PUF domain R4-TPC,5.9 log2 enrichment (interaction score)
same,binding signal,PUM1 PUF domain R4-PHA,5.37 log2 enrichment (interaction score)
same,binding signal,PUM1 PUF domain R4-AMC,2.52 log2 enrichment (interaction score)
GGCUAGAACUAGUGGAUCCCCCGGCGCCCGGCGGCUCGAGCCCGGGUAAGUGUUAAUAGUCUGCAUGCCGCCGGGCGCCAUGCCUGCAGGUCGACUCUAGAAAACAUG,binding signal,PUM1 PUF domain R5-RFM,4.36 log2 enrichment (interaction score)
same,binding signal,PUM1 PUF domain R5-KCV,1.51 log2 enrichment (interaction score)
same,binding signal,PUM1 PUF domain R5-FRG,2.88 log2 enrichment (interaction score)
GGCUAGAACUAGUGGAUCCCCCGGCGCCCGGCGGCUCGAGCCCGGGUAAGUGUCAAUAGUCUGCAUGCCGCCGGGCGCCAUGCCUGCAGGUCGACUCUAGAAAACAUG,binding signal,PUM1 PUF domain R5-KRW,2.58 log2 enrichment (interaction score)
same,binding signal,PUM1 PUF domain R5-KCV,2.63 log2 enrichment (interaction score)
same,binding signal,PUM1 PUF domain R5-FRG,2.42 log2 enrichment (interaction score)
GGCUAGAACUAGUGGAUCCCCCGGCGCCCGGCGGCUCGAGCCCGGGUAAGUGUAAUUAGUCUGCAUGCCGCCGGGCGCCAUGCCUGCAGGUCGACUCUAGAAAACAUG,binding signal,PUM1 PUF domain R3-GYH,2.58 log2 enrichment (interaction score)
GGCUAGAACUAGUGGAUCCCCCGGCGCCCGGCGGCUCGAGCCCGGGUAAGCGUAAAUAGUCUGCAUGCCGCCGGGCGCCAUGCCUGCAGGUCGACUCUAGAAAACAUG,binding signal,PUM1 PUF domain R8-RHY,4.97 log2 enrichment (interaction score)

# From PMC8384837, “Expanding the binding specificity for RNA recognition by a PUF domain”
